Among the data in PubChem BioAssay (NCI) are growth values, retold here.

Test systems include HCT-15 colon; HT29 colon; SNB-19 CNS; U251 CNS; PC-3 prostate; SK-MEL-5 melanoma; UACC-62 melanoma; LOX IMVI melanoma; SK-MEL-28 melanoma; SK-MEL-2 melanoma; EKVX NSCLC; SN12C renal; UO-31 renal; ACHN renal; CAKI-1 renal; A498 renal; MOLT-4 leukemia; TK-10 renal; CCRF-CEM leukemia; SNB-75 CNS.
What all share (experiment): NCI-60 one-dose screen, 48 h (100 = growth as untreated, 0 = no growth, -100 = all killed)
Holding throughout (settings): 10 µM unless noted

This is part of a sample that, as a whole, favours compounds with a hit. Of some 83,000 tested, about 20% had one in any assay.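 Compound tested at a single concentration for 48 hours in 96-well plates; a percent growth value below 10 was scored as active.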 Values without a mark were called inactive. Activity calls are given as the source filed them.

Regarding `CN1C(=O)N(C)C2NC(N/N=C/c3ccccc3)=NC21` (stereo unspecified), the growth in the test with HCT-15 colon was 103%; in the test with HT29 colon it was 111%; with SNB-19 CNS it was 102%; with U251 CNS, 101%; in the test with PC-3 prostate, 95.6%; with SK-MEL-5 melanoma it was 102%. Further, the growth in the test on UACC-62 melanoma was 100%; in the test with LOX IMVI melanoma, 96.5%; with SK-MEL-28 melanoma, 102%; with SK-MEL-2 melanoma, 108%; in the test on EKVX NSCLC it was 98.7%; with SN12C renal it was 98.5%. The growth in the test on UO-31 renal is 92.7%; in the test with ACHN renal, 102%; with CAKI-1 renal, 88.8%; in the test with A498 renal, 95.4%; with MOLT-4 leukemia, 103%.
With `C[C@H]1[C@H](C)CC[C@]2(CO)CC[C@]3(C)C(=CC[C@@H]4[C@@]5(C)CCCNC(C)(C)[C@@H]5CC[C@]43C)[C@H]12`, the growth is 6.84% (active) with HCT-15 colon; -75.4% (active) in the test on HT29 colon; -64.9% (active) in the test on SNB-19 CNS; -83.3% (active) with U251 CNS; -43.2% (active) with PC-3 prostate; 22.5% in the test with SK-MEL-5 melanoma. The growth was -72.3% (active) with UACC-62 melanoma; -94.9% (active) with LOX IMVI melanoma; -84.9% (active) in the test with SK-MEL-28 melanoma; 13.1% with SK-MEL-2 melanoma; 19.4% with EKVX NSCLC; -1.54% (active) in the test with SN12C renal. In addition, the growth with UO-31 renal was 12.5%; in the test with TK-10 renal it was 23%; in the test with ACHN renal it was -66.3% (active); in the test with CAKI-1 renal it was 16.4%; in the test on CCRF-CEM leukemia it was -34.7% (active); in the test with MOLT-4 leukemia it was -45.6% (active).
For the molecule `COc1ccc(-c2nc(N/N=C/c3c[nH]c4ccccc34)nc(N3CCOCC3)c2C#N)cc1`, the growth in the test on HCT-15 colon is 44.1%; in the test on HT29 colon, 51.4%; in the test with SNB-19 CNS it was 109%; in the test on U251 CNS, 58.7%; in the test with PC-3 prostate, 74.3%; in the test with SK-MEL-5 melanoma, 101%. Besides, the growth was 106% in the test on UACC-62 melanoma; 102% with LOX IMVI melanoma; 41.3% in the test on SK-MEL-28 melanoma; 97.8% with SK-MEL-2 melanoma; 99.8% in the test with EKVX NSCLC; 92.2% in the test on SN12C renal. Also, the growth was 63.7% in the test on UO-31 renal; 104% in the test with TK-10 renal; 76.1% in the test with ACHN renal; 98% with CAKI-1 renal; 51.2% in the test with A498 renal; 56.9% in the test on CCRF-CEM leukemia. The growth with MOLT-4 leukemia is 55.6%.
Consider `CC1=CC[C@@H]2CC[C@]3(C)[C@H](CC[C@@H]4[C@@]5(C)CCCNC(C)(C)[C@@H]5CC[C@]43C)[C@H]2[C@@H]1C`, for which the growth with HCT-15 colon is -57.8% (active); with HT29 colon, -55.2% (active); with SNB-19 CNS, 18.1%; in the test on U251 CNS, -90.8% (active); in the test with PC-3 prostate it was 27.7%; with SK-MEL-5 melanoma, 89.9%. In addition, the growth with UACC-62 melanoma was 92.4%; in the test on LOX IMVI melanoma it was -100% (active); in the test on SK-MEL-28 melanoma, 63.7%; with SK-MEL-2 melanoma, 94.6%; in the test on EKVX NSCLC, 84.5%; in the test with SN12C renal it was 48.3%. Further, the growth in the test on UO-31 renal is 55.7%; in the test on TK-10 renal it was 80.5%; in the test with ACHN renal it was 8.91% (active); with CAKI-1 renal it was 30.4%; in the test with A498 renal it was 60.2%; in the test on CCRF-CEM leukemia, 5.21% (active). Moreover, the growth with MOLT-4 leukemia is -8.43% (active).
For `COc1cc(C(=O)/C=C/c2c(C)n([O-])c3ccc(Cl)cc3[n+]2=O)cc(OC)c1OC`, the growth with HCT-15 colon is 29.6%; with HT29 colon it was 62.8%; in the test with SNB-19 CNS, 99.8%; in the test on U251 CNS it was 61.4%; in the test with PC-3 prostate it was 46.7%; in the test with SK-MEL-5 melanoma, 89.4%. The growth in the test with UACC-62 melanoma was 60.4%; in the test with LOX IMVI melanoma it was 65.8%; with SK-MEL-28 melanoma, 80.8%; in the test on SK-MEL-2 melanoma it was 59.6%; in the test on EKVX NSCLC it was 80.9%; with SN12C renal, 56.3%. Besides, the growth in the test with UO-31 renal was 43%; in the test with TK-10 renal, 46.1%; in the test on ACHN renal it was 53.5%; with A498 renal, 100%; in the test on CCRF-CEM leukemia, -30.6% (active); in the test with MOLT-4 leukemia, 6.41% (active).
For `Cc1ccc2[nH]c(=O)cc(-n3nncc3COc3ccc(C=O)cc3)c2c1`, the growth with HCT-15 colon is 102%; with HT29 colon, 105%; in the test on SNB-19 CNS it was 102%; with U251 CNS, 102%; in the test on PC-3 prostate, 97.8%; in the test on SK-MEL-5 melanoma it was 101%. The growth in the test on UACC-62 melanoma was 93.7%; in the test on LOX IMVI melanoma, 99.6%; with SK-MEL-28 melanoma, 113%; in the test on SK-MEL-2 melanoma, 101%; in the test on UO-31 renal it was 62.9%; with TK-10 renal it was 109%. Also, the growth in the test with ACHN renal is 98.9%; with CAKI-1 renal, 87.8%; with A498 renal, 117%; in the test on CCRF-CEM leukemia it was 97.9%; with MOLT-4 leukemia, 108%.
For the molecule `C[C@H]1[C@H](C)CC[C@]2(CO)CC[C@]3(C)C(=CC[C@@H]4[C@@]5(C)Cc6c([nH]c7ccccc67)C(C)(C)[C@@H]5CC[C@]43C)[C@H]12`, the growth with HCT-15 colon is 100%; with HT29 colon it was 68.1%; in the test with SNB-19 CNS, 80.8%; with U251 CNS, 72.4%; with PC-3 prostate, 68.5%; with SK-MEL-5 melanoma, 97.5%. In addition, the growth with UACC-62 melanoma was 81.4%; with LOX IMVI melanoma, 79.1%; in the test on SK-MEL-28 melanoma, 79.6%; in the test with SK-MEL-2 melanoma it was 85.2%; in the test with EKVX NSCLC it was 75.5%; in the test on SN12C renal it was 55.6%. Further, the growth is 74.3% in the test on UO-31 renal; 86.3% with TK-10 renal; 60.8% in the test on ACHN renal; 73.2% with CAKI-1 renal; 67% in the test on MOLT-4 leukemia.
On to `CC(=O)N1N=C(c2cccc(Nc3ccncc3)c2)CC1c1ccc2c(c1)OCO2` (stereo unspecified), for which the growth with HCT-15 colon is 81.2%; with SNB-75 CNS, 80.2%; in the test with SNB-19 CNS it was 94.8%; with U251 CNS it was 82.8%; with PC-3 prostate it was 79%; with SK-MEL-5 melanoma it was 81.6%. In addition, the growth with UACC-62 melanoma was 91.9%; in the test with LOX IMVI melanoma, 81.7%; in the test on SK-MEL-28 melanoma, 93.8%; with SK-MEL-2 melanoma it was 99.9%; with EKVX NSCLC it was 63%; in the test on SN12C renal, 81%. Also, the growth was 84.5% with UO-31 renal; 98.1% in the test with TK-10 renal; 101% with ACHN renal; 81.8% in the test with CAKI-1 renal; 70.7% in the test on A498 renal; 81.2% in the test with CCRF-CEM leukemia.
For `Nc1nc(SN=Nc2ccc(S(N)(=O)=O)cc2)c2[nH]cnc2n1`, the growth with HCT-15 colon was 12.6%; in the test with HT29 colon, 9.84% (active); in the test with SNB-19 CNS it was 103%; with U251 CNS, 42.7%; in the test with PC-3 prostate, 23.8%; with SK-MEL-5 melanoma, 46.7%. In addition, the growth in the test on UACC-62 melanoma was 0.536% (active); in the test on LOX IMVI melanoma, -9.46% (active); in the test on SK-MEL-28 melanoma, 15.6%; with SK-MEL-2 melanoma it was -3.49% (active); with EKVX NSCLC it was 28.6%; with SN12C renal, 24.2%. Moreover, the growth was 22.5% with UO-31 renal; -9.94% (active) with TK-10 renal; 15.9% with ACHN renal; 1.85% (active) in the test on CAKI-1 renal; -2.18% (active) in the test on CCRF-CEM leukemia; -1.6% (active) in the test on MOLT-4 leukemia.
As to `CCc1nc(C)cn1C(=O)OCc1nc2nc(Cl)nc(N3CCOCC3)c2[nH]1`, the growth is -28.1% (active) in the test on HCT-15 colon; -63.1% (active) with HT29 colon; 55.8% in the test on SNB-19 CNS; -55.3% (active) in the test on U251 CNS; -63.5% (active) in the test with PC-3 prostate; -35.8% (active) in the test with SK-MEL-5 melanoma. For the same molecule, the growth with UACC-62 melanoma was -88.4% (active); in the test on LOX IMVI melanoma it was -80.9% (active); in the test with SK-MEL-28 melanoma, -89.6% (active); in the test with SK-MEL-2 melanoma, -90.9% (active); in the test with EKVX NSCLC it was 48.2%; with SN12C renal, -21.3% (active). Also, the growth in the test with UO-31 renal was -100% (active); with TK-10 renal, -91.5% (active); in the test on ACHN renal, -100% (active); with CAKI-1 renal it was -80% (active); in the test on A498 renal it was 22.1%; with CCRF-CEM leukemia, -5.27% (active).
In the case of `CCN(CC)CCSCCCNc1c(C)cnc2cc(Cl)ccc12`, the growth is 76.7% with HCT-15 colon; 54.9% in the test on HT29 colon; 104% in the test on SNB-19 CNS; 84% with U251 CNS; 85.1% in the test with PC-3 prostate; 75.3% with SK-MEL-5 melanoma. For the same molecule, the growth in the test with UACC-62 melanoma is 93.9%; in the test on LOX IMVI melanoma, 79.5%; in the test with SK-MEL-28 melanoma, 87%; in the test on SK-MEL-2 melanoma it was 143%; in the test on EKVX NSCLC it was 87.4%; in the test on UO-31 renal, 54.9%. In addition, the growth is 118% with TK-10 renal; 90.5% with CAKI-1 renal; 71.4% in the test on A498 renal; 80.6% with CCRF-CEM leukemia; 70.4% in the test with MOLT-4 leukemia.
